{
  "source": "PubChem BioAssay (NCATS)",
  "note": "“And” between values parts separate entries of the source, which are not always exact repeats. Equal entries are not always repeated. Inconclusive results are not listed. Where a call stands in place of a potency, no number is given. The source made the active and inactive calls. Calls follow the shape of the dose curve; as a rule, active = well fitted inhibition curve with a large enough effect in the repeat runs; inconclusive = weak or mixed curves; inactive = no such curve, though single readings can be large or run the other way. Potency is read from the fitted curve at half-maximal effect.",
  "data": [
    {"target": "Cytochrome P450 2C9 (Homo sapiens) (UniProt P11712)", "sequence (P11712 whole entry, looked up)": "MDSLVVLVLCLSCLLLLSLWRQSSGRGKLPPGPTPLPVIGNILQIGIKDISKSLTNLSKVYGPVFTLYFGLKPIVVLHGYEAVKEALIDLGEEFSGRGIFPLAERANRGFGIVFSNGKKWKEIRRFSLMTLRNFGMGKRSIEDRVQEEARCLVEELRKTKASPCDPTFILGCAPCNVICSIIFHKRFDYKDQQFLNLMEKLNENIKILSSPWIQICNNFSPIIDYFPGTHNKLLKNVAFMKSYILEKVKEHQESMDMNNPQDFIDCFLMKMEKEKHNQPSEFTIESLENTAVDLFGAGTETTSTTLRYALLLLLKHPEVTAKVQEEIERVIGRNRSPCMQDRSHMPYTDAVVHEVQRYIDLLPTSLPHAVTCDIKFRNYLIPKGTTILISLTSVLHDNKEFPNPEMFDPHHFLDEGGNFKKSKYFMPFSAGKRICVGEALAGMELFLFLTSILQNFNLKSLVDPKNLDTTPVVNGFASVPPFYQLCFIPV", "experiment": "Cytochrome P450 family 2 subfamily C member 9 (CYP2C9) small molecule antagonists: luciferase biochemical (cell-free) qHTS assay (AID 1645842); also: nearly all actives have a fitted effect of over 55% in size", "details": "P450-Glo CYP2C9 enzyme assay, luciferin luminescence; series mostly up to 57.4 µM", "how_it_was_run": "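P450-Glo CYP2C9 system: proluciferin substrate with enzyme in mix containing 0.4% BSA, 10 min at room temperature, then NADPH regeneration solution added and incubated 1 h at 37C. Detection reagent stopped reaction; luminescence read after 20 min as RLU.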", "values": [
      {"smiles": "CC(=O)O[C@H]1C[C@@H]2CC[C@@H]3[C@H](CC[C@@]4(C)[C@H]3C[C@H]([N+]3(C)CCCCC3)[C@@H]4OC(C)=O)[C@@]2(C)C[C@@H]1N1CCCCC1", "Potency": "inactive"},
      {"smiles": "NS(=O)(=O)c1cc2c(cc1Cl)NC(CC1CCCC1)NS2(=O)=O", "note": "(configuration not stated)", "Potency": "inactive"},
      {"smiles": "NC(=S)N/N=C/c1cccnc1", "Potency": "inactive"},
      {"smiles": "C[C@H]1O[C@@H](O[C@H]2CC[C@@]3(C)[C@H](CC[C@@H]4[C@@H]3C[C@@H](O)[C@]3(C)[C@@H](C5=CC(=O)OC5)CC[C@]43O)C2)C[C@H](O)[C@@H]1O[C@H]1C[C@H](O)[C@H](O[C@H]2C[C@H](O)[C@H](O[C@@H]3O[C@H](CO)[C@@H](O)[C@H](O)[C@H]3O)[C@@H](C)O2)[C@@H](C)O1", "Potency": "inactive"},
      {"smiles": "CCCCCN=C(N)N/N=C/c1c[nH]c2ccc(OC)cc12", "Potency": "inactive"},
      {"smiles": "C#C[C@]1(OC(C)=O)CC[C@H]2[C@@H]3CCC4=C/C(=N/O)CC[C@@H]4[C@H]3CC[C@@]21CC", "Potency": "952 nM (active) and 7.76 µM (active)"},
      {"smiles": "CC1(COc2ccc(CC3SC(=O)NC3=O)cc2)CCCCC1", "note": "(configuration not stated)", "Potency": "inactive"},
      {"smiles": "CCN(CC)CCOc1ccccc1C(=O)CCc1ccccc1", "Potency": "inactive"},
      {"smiles": "Oc1c(Cl)cc(Cl)c(Cl)c1Cc1c(O)c(Cl)cc(Cl)c1Cl", "Potency": "1.55 µM (active)"},
      {"smiles": "Nc1nc(N)c(-c2ccccc2)s1", "Potency": "inactive"},
      {"smiles": "CC(C)=CCOc1ccc(/C=C/C(=O)c2ccc(OCC=C(C)C)cc2OCC(=O)O)cc1", "Potency": "15.5 µM (active)"},
      {"smiles": "CCN(CC)CCOc1ccc2c(c1)C(=O)c1cc(OCCN(CC)CC)ccc1-2", "Potency": "inactive"},
      {"smiles": "CNCCCCOc1ccccc1Cc1ccccc1", "Potency": "inactive"},
      {"smiles": "C#C[C@]1(O)CC[C@H]2[C@@H]3CCc4cc(OC)ccc4[C@H]3CC[C@@]21C", "Potency": "6.92 µM (active) and 4.25 µM (active)"},
      {"smiles": "CN1CCc2cccc3c2[C@H]1Cc1ccc(O)c(O)c1-3", "Potency": "inactive"},
      {"smiles": "CCCCCCCCNC(C)C(O)c1ccc(SC(C)C)cc1", "note": "(configuration not stated)", "Potency": "inactive"},
      {"smiles": "c1ccc(CC2=NCCN2)cc1", "Potency": "inactive"},
      {"smiles": "CCN(CC)CCNc1ccc(CO)c2sc3ccccc3c(=O)c12", "Potency": "inactive"},
      {"smiles": "COc1cc([C@H]2Oc3cc([C@H]4Oc5cc(O)cc(O)c5C(=O)[C@@H]4O)ccc3O[C@@H]2CO)ccc1O", "Potency": "8.71 µM (active)"},
      {"smiles": "CN(C)CCOC(=O)C(c1ccccc1)C1(O)CCCC1", "note": "(configuration not stated)", "Potency": "inactive"},
      {"smiles": "Cc1ccc(-c2ncc(Cl)cc2-c2ccc(S(C)(=O)=O)cc2)cn1", "Potency": "inactive"},
      {"smiles": "COc1ccc2c(c1)c1c3n2CCN(C)C3=NCC1", "Potency": "inactive"},
      {"smiles": "CC(=O)Nc1ncc([N+](=O)[O-])s1", "Potency": "inactive"},
      {"smiles": "CCOC(=O)C(C#N)=C(c1ccccc1)c1ccccc1", "Potency": "2.45 µM (active)"},
      {"smiles": "COc1ccc(-c2cc(C(F)F)nn2-c2ccc(S(N)(=O)=O)cc2)cc1F", "Potency": "6.17 µM (active)"},
      {"smiles": "N/C(=N\\N=C\\c1ccc(Cl)cc1)N/N=C/c1ccc(Cl)cc1", "Potency": "13.8 µM (active)"},
      {"smiles": "CC(C)(C)NC[C@H](O)COc1cccc2c1CCCC2=O", "Potency": "inactive"}
    ]}
  ]
}
